# In ChEMBL document CHEMBL3988442, “University of Dundee, Small-Polar-MMV Screening Library” (2021):
# The whole screen tested about 85,000 compounds, of which about 440 (0.52%) showed an effect of 50% or more. The sample as a whole holds a higher share of strong results than the screen did.
# Assay: In vitro enzyme assay to detect hydrolysis of chlorophenol red-beta-D-[…] directly proportional to the number of Toxoplasma stably expressing beta-galactosidase
# Assay type: functional, organism-based, Toxoplasma gondii
# Set-up: scale not given: in the data most compounds retested in dose-response had high values
Structure (SMILES),Percent Effect (50 µM) [%],Percent Effect (10 µM) [%]
Cc1ccc(NC(=O)CN(C)C2CC[S+]([O-])CC2)cc1 (stereo not given),-6.954,–
c1ccc(COCCc2noc(C3CNC3)n2)cc1,62.37,–
CN(C)S(=O)(=O)c1ccc(-c2nc(C#N)c(NC3CC3)o2)o1,–,-1.829
c1cncc(CCNCc2cccc3c2OCCO3)c1,-5.823,–
CCCn1ccc(NC(=O)NC(C)C)n1,-36,–
CCOCC(C)OC(=O)c1ccnn1C (stereo not given),57.1,–
CC(C)CC(C)CN1CCN(CCS(C)(=O)=O)CC1 (stereo not given),-18.72,–
O=S(=O)(c1ccc2c(c1)CCCN2)N1CCCC1,5.041,–
O=C1CN(CC(=O)N2CCc3sccc3C2)CCN1,8.555,–
Cc1cc(CN)nc(N(C)C)n1,87.02,–
Cn1nc(CC#N)c2ccccc21,-11.92,–
CC(C)(C)NCc1ccc(OCc2ccc3c(c2)OCCO3)cc1.Cl,–,-4.151
CCNS(=O)(=O)c1csc(C(=O)Nc2cc(C)on2)c1,60.53,–
O=C(CN1CCN(CCO)CC1)Nc1ccc(Br)cn1,2.183,–
O=C(c1ccc(-c2ccc(O)nc2)s1)N1CCSCC1,–,61.48
CCCn1ncc(-c2ccnc(NC3CCCc4ccccc43)n2)c1C (stereo not given),–,4.434
CNS(=O)(=O)c1c[nH]cn1,-8.669,–
Cn1nc2c(cc1=O)CN(c1nc3ccccc3s1)CC2,–,-0.5196
O=C(Nc1ccccc1N1CCCC1)C1CCOC1 (stereo not given),2.349,–
CC(C)CC(=O)N1CC[C@H]2N(C)CC[C@@]2(C(=O)Nc2cccnc2)CC1.O=C(O)C(F)(F)F.O=C(O)C(F)(F)F,–,6.738
NCc1ccc(N)nc1,-3.539,–
Cc1ccc(C(=O)Nc2c(C(=O)N(C)C)nn(C)c2C)cc1,–,18.52
O=C(c1ccc(COc2ccccc2Cl)o1)N1N=CCC1(O)C(F)(F)F (stereo not given),–,45.92
COCC(=O)N1CCN(c2ncnc3cccc(F)c23)CC1,–,-5.192
Cc1cc(F)ccc1NC(=O)NCC1(O)CCNC1 (stereo not given),-14.34,–
O=C(Nc1ccc2c(c1)OCO2)N1CCOCC1,-3.838,–
O=C(CCCNC(=O)C1CCCO1)Nc1ccc(Cl)cc1 (stereo not given),–,23.23

Structure (SMILES),Percent Effect (50 µM) [%],Percent Effect (10 µM) [%]
CCC(C)N(C)CCC(=O)Nc1ccc(C(N)=O)cc1 (stereo not given),-26.89,–
CN1C(=O)c2cccn2CC1CNC(=O)c1ccco1 (stereo not given),46.69,–
Cc1ccc(F)c(NC(=O)N2CCOCC2CO)c1 (stereo not given),2.099,–
CC(=O)c1cccc(NS(=O)(=O)c2cc(C)c(C(=O)O)s2)c1,–,-0.4058
Cc1nn(C)c(C)c1NC(=O)N1CCSCC1,-12.54,–
Cc1n[nH]c(SCCNC(=O)CC2C=CS(=O)(=O)C2)n1 (stereo not given),9.381,–
c1coc(CN2CCn3c(CN4CCOCC4)nnc3C2)c1,–,4.961
Cc1c(C(=O)N2CCCN(S(C)(=O)=O)CC2)cnn1C,–,-3.056
CCc1ncc(C(=O)c2ccc(OC)cc2)n1C,–,-0.6627
CN(C)[C@H]1CCCCN(C(=O)Cn2cc(Cl)cn2)C1,95.45,–
CCN(Cc1c(F)cccc1Cl)c1cc(C2CCNCC2)nc(C)n1,–,79.97
CCN1CCN(S(=O)(=O)c2c(F)cccc2F)CC1,-8.353,–
Cc1nnc2n1CCC(NC(=O)c1cnccn1)CC2 (stereo not given),2.489,–
CC(C)N(CC(N)=O)CC(=O)NCCc1cccs1,12.36,–
CCN1CCc2nc(NC(=O)c3cc(Br)c[nH]3)sc2C1,-7.995,–
Cc1nc(NCc2ccccn2)c2c(n1)c(C)nn2C,–,13.62
O=C(O)C(F)(F)F.O=C([C@@H]1CCO[C@@H]2CCN(Cc3cccs3)C[C@H]21)N1CCCCO1,–,-10.74
CC(=O)c1c(C)cccc1NCC(=O)N(C)C,-19.59,–
COCCC1(CO)CCCN(CC(N)=O)C1 (stereo not given),0.1422,–
NCC(CO)Cc1ccsc1 (stereo not given),-1.079,–
COc1ccc(NC(=O)Cn2nc(C)c(C(C)=O)c2C)cc1,–,89.45
Cc1nc(N2CCN(C(=O)c3ccncc3)CC2)c2c(n1)c(C)nn2C,–,77.24
OC(CNC1CCSCC1)c1cccc(OCc2ccccc2)c1 (stereo not given),–,40.53
Cc1cc(C(=O)N(C)Cc2cccs2)nc(N2CCOCC2)n1,–,-10.44
COC(=O)c1ccc(NC(C)=O)cc1,6.6,–
NC[C@@H]1CC(=O)N(C2CC2)[C@H]1c1ccncc1,-2.453,–
Cc1n[nH]c(C)c1C(NC(N)=O)c1ccccc1 (stereo not given),2.289,–

Structure (SMILES),Percent Effect (50 µM) [%],Percent Effect (10 µM) [%]
COc1c(N)c(C)nn1C,95.49,–
O=C(NCCNc1ncccn1)C1CC(=O)N(Cc2ccccn2)C1 (stereo not given),–,66.32
O=C(NCCN1CCCCC1)c1cnccn1,1.153,–
COc1ccc(CN2CCCNCC2)cc1,13.71,–
O=C(c1ccc2c(c1)OCCCO2)N1CCCC(n2cccn2)C1 (stereo not given),–,55.61
c1ccc(-c2ncn(CCCN3CCOCC3)c2-c2ccncc2)cc1,–,36.16
C1CCC(COCCc2noc(C3CNC3)n2)C1,57.88,–
CCc1cccc(NC(=O)C2CCCN(C(C)=O)C2)c1 (stereo not given),4.153,–
Cc1cc(C(=O)NCc2ccc(CO)cc2)cc(C)n1,4.895,–
NC(=O)C1CCN(CC(=O)Nc2ccc(F)cc2)CC1,-2.359,–
Cc1nnc(SCCNC(=O)CC2C=CS(=O)(=O)C2)s1 (stereo not given),45.65,–
CCOc1ncccc1C(=O)NCC(C)N1CCCC1 (stereo not given),52.4,–
Cc1nccc(CNc2ncc(C(N)=O)cc2Cl)n1,-11.46,–
Cc1ccc(C(=O)COC(=O)c2cccnc2N)cc1,-8.374,–
CC1(c2ccncc2)NC(=O)c2ccccc2N1 (stereo not given),11.28,–
CCCOc1ccc(Cl)cc1CNc1ncnc2oc(C)nc12,–,57.15
Cc1nc(N2CCN(C(=O)c3ccccn3)CC2)c2c(n1)c(C)nn2C,–,25.12
O=S(=O)(NCC1(O)CCOc2ccccc21)c1ccc(Cl)s1 (stereo not given),–,4.661
CC(C(=O)N1CCOCC1)N1CCC(CO)CC1 (stereo not given),-3.94,–
Cc1ccc(S(=O)(=O)N2CCNC(=O)C2)cc1C(N)=O,3.593,–
CCC(N)c1cnn(CC)c1 (stereo not given),-19.44,–
OCCCN(Cc1ccccc1)Cc1ccccn1,-0.1376,–
Cc1c(NC(=O)c2ccc(Br)cc2)c(C(=O)N(C)C)nn1C,–,46.94
CCc1nnc(Nc2cc(C)nc(C3CCN(c4ncccn4)C3)n2)s1 (stereo not given),–,8.527
Cc1nn(C)c2c(NCCCn3cccn3)nc(C(C)C)nc12,–,10.17
C[C@@H](CO)NC(=O)NCC1CCN(CC(F)(F)F)CC1,-3.478,–
